Source: PubChem BioAssay (NCATS)
Results filed as inconclusive are left out. Activity calls are given as the source filed them. Calls follow the shape of the dose curve; as a rule, active = well fitted inhibition curve with a large enough effect; inconclusive = small, poorly fitted or top-dose-only effect; inactive = flat fitted curve, though single readings scatter.

Key:
HB3 = experiment: qHTS profiling for inhibitors of Plasmodium falciparum proliferation (AID 504749); also: potency is read from the fitted curve at half-maximal effect; conditions: P. falciparum in erythrocytes, SYBR Green DNA, 72 h; series mostly up to 28.7 µM
Procedure, shortened: (§1)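 Infected RBCs, 0.3% parasitemia/2.5% Hct final; cpd 72 h, 37 C, 5% CO2; lysis buffer with saponin/triton/SYBR Green I, o/n RT dark; FI 485/535; norm. to artemisinin (0.29 uM) and DMSO.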

JCK = experiment: as above; conditions: P. falciparum in erythrocytes, SYBR Green DNA, 72 h; series mostly up to 28.7 µM
Procedure, shortened: as §1

N140 = experiment: as above; conditions: P. falciparum in erythrocytes, SYBR Green DNA, 72 h; series mostly up to 28.7 µM
Procedure, shortened: as §1

P93_24 = experiment: as above; conditions: P. falciparum in erythrocytes, SYBR Green DNA, 72 h; series mostly up to 28.7 µM
Procedure, shortened: as §1

P94_40 = experiment: as above; conditions: P. falciparum in erythrocytes, SYBR Green DNA, 72 h; series mostly up to 28.7 µM
Procedure, shortened: as §1

PAD = experiment: as above; conditions: P. falciparum in erythrocytes, SYBR Green DNA, 72 h; series mostly up to 28.7 µM
Procedure, shortened: as §1

PC15 = experiment: as above; conditions: P. falciparum in erythrocytes, SYBR Green DNA, 72 h; series mostly up to 28.7 µM
Procedure, shortened: as §1

PC26 = experiment: as above; conditions: P. falciparum in erythrocytes, SYBR Green DNA, 72 h; series mostly up to 28.7 µM
Procedure, shortened: as §1

PC49 = experiment: as above; conditions: P. falciparum in erythrocytes, SYBR Green DNA, 72 h; series mostly up to 28.7 µM
Procedure, shortened: as §1

SC27B = experiment: as above; conditions: P. falciparum in erythrocytes, SYBR Green DNA, 72 h; series mostly up to 28.7 µM
Procedure, shortened: as §1

TAB109 = experiment: as above; conditions: P. falciparum in erythrocytes, SYBR Green DNA, 72 h; series mostly up to 28.7 µM
Procedure, shortened: as §1

TAB113 = experiment: as above; conditions: P. falciparum in erythrocytes, SYBR Green DNA, 72 h; series mostly up to 28.7 µM
Procedure, shortened: as §1

TAB165 = experiment: as above; conditions: P. falciparum in erythrocytes, SYBR Green DNA, 72 h; series mostly up to 28.7 µM
Procedure, shortened: as §1

KB-3-1 = experiment: Cytotoxic Profiling of Annotated Libraries Using Quantitative High-Throughput Screening (AID 1296008); conditions: Five cell lines viability, CellTiter-Glo ATP luminescence, 48-72 h; max response: hits give low values; as to max response: % is scaled to controls: 0 for no effect and ±100 for the full control effect
Procedure, shortened: (§2)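 Cytotoxicity was measured as CellTiter-Glo ATP luminescence, read after 10 min at room temperature. Compound treatment of the cells lasted 48 or 72 hr at 37 degrees Celsius in a qHTS format.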

NIH3T3 = experiment: as above; conditions: Five cell lines viability, CellTiter-Glo ATP luminescence, 48-72 h; max response: hits give low values
Procedure, shortened: as §2

ICS = experiment: qHTS profiling for inhibitors of Plasmodium falciparum proliferation (AID 504749); also: potency is read from the fitted curve at half-maximal effect; conditions: P. falciparum in erythrocytes, SYBR Green DNA, 72 h; series mostly up to 28.7 µM
Procedure, shortened: as §1

W2 = experiment: as above; conditions: P. falciparum in erythrocytes, SYBR Green DNA, 72 h; series mostly up to 28.7 µM
Procedure, shortened: as §1

HaCat = experiment: Cytotoxic Profiling of Annotated Libraries Using Quantitative High-Throughput Screening (AID 1296008); conditions: Five cell lines viability, CellTiter-Glo ATP luminescence, 48-72 h; max response: hits give low values; as to max response: % is scaled to controls: 0 for no effect and ±100 for the full control effect
Procedure, shortened: as §2
Also: nearly all actives have a fitted effect of over 60% in size.

CCCCN1CCCC1C(=O)Nc1c(C)cc(C)cc1C (stereo unspecified)
inactive: Potency (HB3) | Potency (JCK) | Potency (N140) | Potency (P93_24) | Potency (P94_40) | Potency (PAD) | Potency (PC15) | Potency (PC26) | Potency (PC49) | Potency (SC27B) | Potency (TAB109) | Potency (TAB113) | Potency (TAB165) | max response (KB-3-1) -0.66% | max response (NIH3T3) -4.8%

CC(C)C[C@H]1C(=O)N2CCC[C@H]2[C@]2(O)O[C@](NC(=O)[C@@H]3C=C4c5cccc6[nH]c(Br)c(c56)C[C@H]4N(C)C3)(C(C)C)C(=O)N12
inactive: max response (KB-3-1) 3.47%

NC(CO)(CO)CO
inactive: Potency (HB3) | Potency (ICS) | Potency (JCK) | Potency (N140) | Potency (P93_24) | Potency (P94_40) | Potency (PAD) | Potency (PC15) | Potency (PC26) | Potency (PC49) | Potency (SC27B) | Potency (TAB109) | Potency (TAB113) | Potency (TAB165) | Potency (W2) | max response (KB-3-1) 3.6% | max response (NIH3T3) -20%

Oc1ccc(Cl)cc1Sc1cc(Cl)ccc1O
active: Potency (ICS) 8.91 µM
inactive: Potency (HB3) | Potency (JCK) | Potency (N140) | Potency (P93_24) | Potency (P94_40) | Potency (PAD) | Potency (PC15) | Potency (PC26) | Potency (PC49) | Potency (TAB109) | max response (HaCat) 2% | max response (NIH3T3) -21.9%

C[N+]1(CCCCC[N+]2(C)CCCC2)CCCC1
inactive: Potency (HB3) | Potency (ICS) | Potency (JCK) | Potency (N140) | Potency (P93_24) | Potency (P94_40) | Potency (PAD) | Potency (PC15) | Potency (PC26) | Potency (PC49) | Potency (SC27B) | Potency (TAB109) | Potency (TAB113) | Potency (TAB165) | Potency (W2) | max response (KB-3-1) 15%

Cc1c(C(N)=O)cc([N+](=O)[O-])cc1[N+](=O)[O-]
inactive: Potency (HB3) | Potency (ICS) | Potency (JCK) | Potency (N140) | Potency (P93_24) | Potency (P94_40) | Potency (PAD) | Potency (PC15) | Potency (PC26) | Potency (PC49) | Potency (SC27B) | Potency (TAB109) | Potency (TAB113) | Potency (TAB165)

CC/C(=C(/CC)c1ccc(O)cc1)c1ccc(O)cc1
inactive: Potency (HB3) | Potency (JCK) | Potency (N140) | Potency (P93_24) | Potency (PAD) | Potency (PC26) | Potency (PC49) | Potency (TAB109) | max response (KB-3-1) -22.7% | max response (NIH3T3) -25.4%

CC[C@H](C)C(=O)O[C@H]1CCC=C2C=C[C@H](C)[C@H](CC[C@@H]3C[C@@H](O)CC(=O)O3)[C@H]21
inactive: max response (KB-3-1) 3.96%

Oc1c(I)cc(I)c2cccnc12
active: Potency (P94_40) 11.2 µM
inactive: Potency (JCK) | Potency (PC49) | Potency (SC27B) | Potency (TAB113) | outcome (HaCat) | max response (KB-3-1) -18.8%

N[C@H](CO)C(=O)O
inactive: Potency (HB3) | Potency (ICS) | Potency (JCK) | Potency (N140) | Potency (P93_24) | Potency (P94_40) | Potency (PAD) | Potency (PC15) | Potency (PC26) | Potency (PC49) | Potency (SC27B) | Potency (TAB109) | Potency (TAB113) | Potency (TAB165) | Potency (W2) | max response (KB-3-1) -2.03%

CC(C)COC(=O)OCN1C(=O)CN(CCN2CC(=O)N(COC(=O)OCC(C)C)C(=O)C2)CC1=O
inactive: Potency (HB3) | Potency (ICS) | Potency (JCK) | Potency (N140) | Potency (P93_24) | Potency (P94_40) | Potency (PAD) | Potency (PC15) | Potency (PC26) | Potency (PC49) | Potency (SC27B) | Potency (TAB109) | Potency (TAB113) | Potency (TAB165) | Potency (W2) | max response (KB-3-1) 6.86%

CC(Cc1cccc(C(F)(F)F)c1)NCCOC(=O)c1ccccc1 (stereo unspecified)
inactive: Potency (HB3) | Potency (ICS) | Potency (JCK) | Potency (N140) | Potency (P93_24) | Potency (P94_40) | Potency (PAD) | Potency (PC15) | Potency (PC26) | Potency (PC49) | Potency (SC27B) | Potency (TAB109) | Potency (TAB113) | Potency (TAB165)

O=C(O)c1cc2cc(Cc3cccnc3)ccc2o1
inactive: Potency (HB3) | Potency (ICS) | Potency (JCK) | Potency (N140) | Potency (P93_24) | Potency (P94_40) | Potency (PAD) | Potency (PC15) | Potency (PC26) | Potency (PC49) | Potency (SC27B) | Potency (TAB109) | Potency (TAB113) | Potency (TAB165) | Potency (W2) | max response (KB-3-1) 4.6%

CCCCCCCCCCCCCCNCCO
active: Potency (HB3) 10 µM | Potency (ICS) 6.31 µM | Potency (N140) 14.1 µM | Potency (W2) 9.53 µM
inactive: Potency (JCK) | Potency (PC26) | Potency (PC49) | Potency (SC27B) | Potency (TAB109) | Potency (TAB113) | Potency (TAB165) | max response (KB-3-1) 5.95%

CCCC1O[C@@H]2C[C@H]3[C@@H]4CCC5=CC(=O)C=C[C@]5(C)[C@H]4[C@@H](O)C[C@]3(C)[C@]2(C(=O)CO)O1 (stereo partly specified)
inactive: max response (KB-3-1) 0.499%

CCCSS/C(CCO)=C(\C)N(C=O)Cc1cnc(C)nc1N
inactive: max response (KB-3-1) 33.8%

Nc1ccc(C(=O)Nc2ccccc2N)cc1
inactive: Potency (HB3) | Potency (ICS) | Potency (JCK) | Potency (N140) | Potency (P93_24) | Potency (P94_40) | Potency (PAD) | Potency (PC15) | Potency (PC26) | Potency (PC49) | Potency (SC27B) | Potency (TAB109) | Potency (TAB113) | Potency (TAB165) | max response (KB-3-1) -27.7%

C[C@]12C=CC(=O)C=C1CC[C@@H]1[C@@H]2[C@@H](O)C[C@@]2(C)[C@H]1CC[C@]2(O)C(=O)CO
inactive: outcome (NIH3T3)
